GCN5L2 inh: GCN5L2 (KAT2A) acetyltransferase inhibition; Q92830; GCN5L2 HAT assay, ThioGlo1 CoA-SH fluorescence; Potency, µM (highest dose often 58.9 µM), hits mostly inhibitors; 0.21% of 390,000 active; AID 504327
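GCN5L2 (20 nM) in 50mM HEPES pH 7.5, 0.1mM EDTA, 0.01% Tween-20 preincubated 15 min with compounds at room temperature. Reaction started with H3(1-25) 75uM, acetyl-CoA 70uM, ThioGlo1 50uM; CoA-thiol fluorescence (Ex340/Em540) read at 0 and 20 min.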
HP1b chromo inh: blocks HP1-beta chromodomain binding to methylated histone tails; AlphaScreen HP1-beta / biotin-H3K9me3 peptide binding; Potency, µM (titrated, usually from 114 µM), hits mostly inhibitors; 0.56% of 390,000 active; AID 540317; note: nearly all actives have a fitted effect of over 70% in size
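HP1-beta protein (50 nM final) preincubated 30 min at room temperature with biotinylated H3(1-18)K9me3 peptide (50 nM) in PBS pH 7.4, 0.01% Tween-20, then compound added for 30 min. AlphaScreen streptavidin donor/nickel chelate acceptor beads (10 ug/mL final), 30 min dark, luminescence read.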
PI5P4Ka inh: blocks human PI5P4K alpha kinase activity; P48426; PI5P4Kalpha enzyme, ADP-Glo luminescence, 60 min; hits give low values; max response, %; 1.2% of 330,000 active; AID 652105; active = max response of -50% or lower; inconclusive = between -30% and -50%; inactive = -30% or higher; note: value at the top dose of about 77 µM
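Controls without substrate or without enzyme flank wells where PI5P4Kalpha converts substrate using 5 microM ATP (final). Incubation lasts 60 minutes at room temperature; ADP formed is read by ADP-Glo luminescence.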
BAZ2B inh: BAZ2B (human) inhibition; Q9UIF8; AlphaScreen BAZ2B-H3K14Ac peptide displacement; 4.4% of 360,000 active; Potency, µM (highest dose often 114 µM), most hits filed as inhibitors; note: nearly all actives have a fitted effect of over 60% in size
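Multi-concentration screen (max 110 uM) measuring displacement of acetylated histone H3 peptide from BAZ2B by AlphaScreen, using 50 nM protein, 50 nM peptide and 10 ug/mL streptavidin donor plus Ni-chelate acceptor beads.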
JMJD2A Tudor: blocks the human JMJD2A Tudor domain | O75164 | AlphaScreen JMJD2A-Tudor / H3K4me3 peptide binding | Potency, µM (top dose mostly 114 µM), hits mostly inhibitors | 4.4% of 390,000 active | AID 504339; note: nearly all actives have a fitted effect of over 50% in size
Target sequence (O75164 whole entry, looked up, the tested form may be a part): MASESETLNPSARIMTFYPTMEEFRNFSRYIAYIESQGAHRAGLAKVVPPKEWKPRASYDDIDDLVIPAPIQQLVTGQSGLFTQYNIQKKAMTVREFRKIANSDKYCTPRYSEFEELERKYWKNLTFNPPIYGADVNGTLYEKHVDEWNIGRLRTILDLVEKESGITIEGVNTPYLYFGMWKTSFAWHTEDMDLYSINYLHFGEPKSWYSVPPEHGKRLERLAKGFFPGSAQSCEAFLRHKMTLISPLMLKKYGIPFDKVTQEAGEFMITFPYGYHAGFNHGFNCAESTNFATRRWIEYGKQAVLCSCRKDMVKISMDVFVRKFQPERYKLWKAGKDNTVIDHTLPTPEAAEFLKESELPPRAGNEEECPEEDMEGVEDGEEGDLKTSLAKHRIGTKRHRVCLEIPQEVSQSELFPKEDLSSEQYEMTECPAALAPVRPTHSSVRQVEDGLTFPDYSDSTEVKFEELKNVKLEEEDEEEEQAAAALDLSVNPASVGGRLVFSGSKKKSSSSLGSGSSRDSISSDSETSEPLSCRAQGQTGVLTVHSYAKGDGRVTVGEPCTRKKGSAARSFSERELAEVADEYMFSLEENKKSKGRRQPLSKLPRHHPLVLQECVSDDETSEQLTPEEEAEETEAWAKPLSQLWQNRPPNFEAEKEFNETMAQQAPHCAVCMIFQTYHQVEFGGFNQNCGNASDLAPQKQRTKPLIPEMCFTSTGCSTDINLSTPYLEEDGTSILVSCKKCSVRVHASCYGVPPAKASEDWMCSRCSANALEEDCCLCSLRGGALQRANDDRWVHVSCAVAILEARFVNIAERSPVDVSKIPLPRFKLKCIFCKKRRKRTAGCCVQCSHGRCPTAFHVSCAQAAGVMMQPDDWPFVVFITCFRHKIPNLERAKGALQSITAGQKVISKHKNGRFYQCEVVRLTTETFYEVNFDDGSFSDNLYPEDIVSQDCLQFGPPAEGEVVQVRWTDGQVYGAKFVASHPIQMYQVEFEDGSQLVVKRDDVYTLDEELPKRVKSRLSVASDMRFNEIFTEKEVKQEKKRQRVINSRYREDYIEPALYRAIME
PLK1 PBD inh: inhibitors of human PLK1 polo-box domain binding; 2.8% of 360,000 active; Plk1 PBD binding of FITC phosphopeptide, fluorescence polarization; P53350; Potency, µM, actives largely listed as inhibitors; note: series mostly up to about 57 µM; nearly all actives have a fitted effect of over 65% in size
A number is an active result; – = inactive; ? = inconclusive; · = no result given; [ ] = another dose, or the depositor's remark. Most compounds without a hit are left out; they make up all but 7% or so of the library. Unless noted, calls come from the whole dose curve; as a rule, active = well fitted curve in the direction sought with a large enough effect; inconclusive = small, poorly fitted or top-dose-only effect, or another doubt; inactive = no such curve, though single readings can be large; an effect the other way counts as inactive or inconclusive.

SMILES | GCN5L2 inh | HP1b chromo inh | PI5P4Ka inh | BAZ2B inh | JMJD2A Tudor | PLK1 PBD inh
Cc1nn(CCCC(=O)Nc2cccc(F)c2)c(=O)c2c1sc1ccccc12 | – | – | · | – | – | ·
O=C(COC(=O)c1ccccc1)Nc1cccc(S(=O)(=O)NC2=NCCCCC2)c1 | – | ? | – | – | ? | 27µM
Cc1ccc2[nH]c(CSc3nnc(NC(=O)COc4ccccc4Cl)s3)cc(=O)c2c1 | – | – | · | – | – | ·
COc1cccc(NC(=O)c2ccccc2-c2ccccc2C(=O)O)c1 | – | – | – | – | – | –
S=c1[nH]nc(C2CCCCC2)n1/N=C/c1ccccc1Cl | – | ? | – | ? | 22µM | 13µM
N#CC1(NC(=O)COC(=O)c2cc(O)c3ccccc3c2O)CCCCC1 | – | ? | ? | 50µM | 25µM | 6.7µM
CCCCN(C)C(=O)c1nc2ccccn2c1CN1CCN(C(=O)c2cccs2)CC1 | – | – | – | – | – | –
CC(=O)c1ccccc1OC(=O)COc1ccc([N+](=O)[O-])cc1 | – | – | – | – | – | 21.2µM
C=CCNc1nc(C(=O)OCC(=O)Nc2ccc(S(N)(=O)=O)cc2)cs1 | – | – | ? | 89µM | ? | –
COc1c(OC(C)=O)ccc(/C=N\NC(=O)c2ccc(Br)cc2)c1[N+](=O)[O-] | – | – | -69 | – | – | ?
COC(=O)C1=C(C)N(c2ccc(OC)c(OC)c2)C(=O)/C1=C\c1ccco1 | – | – | – | 35µM | – | –
COc1cc(/C=C2\SC(=Nc3ccccc3)N(Cc3ccco3)C2=O)ccc1OC(C)C(=O)O (stereo not drawn) | ? | – | – | ? | ? | ?
COC(=O)C1C(=O)NC(SC)=C(C#N)C1c1ccccc1 (stereo not drawn) | – | – | – | – | – | –
COc1cccc(CNC(=O)C(Cc2ccccc2)NS(=O)(=O)c2ccc3c(c2)CCN3C(C)=O)c1 (stereo not drawn) | – | – | · | · | – | ·
CCOc1ccc(CNC(=O)Cn2ccc3cc(S(=O)(=O)N4CCCC4)ccc32)cc1 | – | – | – | – | ? | 27µM
CCCS(=O)(=O)Nc1cc(-c2cn3cccc(C)c3n2)ccc1C | – | – | · | ? | – | ·
C/C(=N\NC(=O)c1nnn(-c2nonc2N)c1CN(C)c1ccccc1)c1ccccn1 | ? | – | – | 8.9µM | 22µM | –
CCCn1nc(C(=O)OCC(=O)c2c(N)n(C)c(=O)n(C)c2=O)c2ccccc2c1=O | – | – | – | – | – | –
COc1ccc(C(=O)COC(=O)C(Cc2c[nH]c3ccccc23)NC(=O)c2ccc(C(C)(C)C)cc2)cc1 (stereo not drawn) | – | – | · | – | – | ·
CCN1CCN(CCCNC(=O)Cn2c(-c3cccs3)cc3ccccc32)CC1 | – | – | · | – | – | ·
CC(C)CCNC(=O)CN(Cc1ccco1)C(=O)CCC(=O)Nc1nccs1 | – | – | – | – | – | –
CNC(=S)NNc1nc(-c2ccccc2)c2cc(Cl)ccc2n1 | · | – | – | · | ? | –
O=C(COC(=O)CNC(=O)c1ccc(Br)cc1)Nc1nnc(-c2ccccc2)o1 | – | – | – | – | – | –
Cn1c(=O)n(CC(=O)NCC2CCCO2)c(=O)c2c3c(sc21)CCCC3 (stereo not drawn) | – | – | – | – | – | –
CC[n+]1c(/C=C/C=C/N(C(C)=O)c2ccccc2)sc2ccccc21 | – | – | ? | 28µM | 79µM | –
SMILES | GCN5L2 inh | HP1b chromo inh | PI5P4Ka inh | BAZ2B inh | JMJD2A Tudor | PLK1 PBD inh
COC(=O)C1=C(C)N(CCCC(=O)O)C(=O)NC1c1ccc2c(c1)OCO2 (stereo not drawn) | · | – | -62 | · | – | –
COC(=O)C1=C(C)N(c2cc(C)cc(C)c2)/C(=C/c2ccco2)C1=O | – | – | – | 50µM | 79µM | –
O=C1CCCC(=O)C1C(=O)C1CCN(S(=O)(=O)c2ccccc2)CC1 | – | ? | – | – | 56µM | ?
O=C(CCN1CCc2ccccc2CC1)c1ccc2c(c1)OCCO2 | – | – | · | – | ? | 13µM
C(=NN1CCCCCC1)c1cccc2ccccc12 | · | ? | – | · | 50.1µM | –
C[C@H](NC(N)=O)C(=O)Nc1ccc(N2CCOCC2)c(S(=O)(=O)Nc2ccc(Cl)cc2)c1 | – | ? | ? | ? | ? | 2.7µM

Screens (PubChem)
